USP1 inh = Inhibitors of USP1/UAF1: Primary Screen. Ubiquitin carboxyl-terminal hydrolase 1 (Homo sapiens), O94782. recombinant USP1/UAF1, Ub-Rhodamine cleavage fluorescence. Potency, µM (highest dose often 57.1 µM), without a hit: top-dose activity change, negative = inhibition, most hits filed as inhibitors. hit rate 0.23% among 390,000; further: potency means the concentration at half of the fitted maximal effect; nearly all actives have a fitted effect of over 60% in size
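1 nM enzyme complex + cpd, 15 min RT; start with Ub-Rho 150nM final; kinetic fluorescence ex 480/em 540, 6 reads q60 s. Buffer 50mM HEPES pH 7.8, 0.5mM EDTA, 0.1 mg/ml BSA, 1mM TCEP, 0.01% Tween-20.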
PI5P4K alpha inh = qHTS for Inhibitors of phosphatidylinositol 5-phosphate 4-kinase (PI5P4K). Phosphatidylinositol 5-phosphate 4-kinase type-2 alpha (Homo sapiens), P48426. PI5P4Kalpha enzyme, ADP-Glo luminescence, 60 min; stronger effect = lower value. max response, %. hit rate 1.2% among 330,000. AID 652105, 2013; active means max response of -50% or lower; inconclusive means between -30% and -50%; inactive means -30% or higher; further: value at the top dose of about 77 µM
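Single end-point luminescence (ADP-Glo) quantified ADP from PI5P4Kalpha turnover; ATP 5 microM final, 1 h at RT, 0.1% CHAPS and 0.28 mM EGTA in HEPES pH 7.4.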
USP2a inh = qHTS Assay for Inhibitors of Ubiquitin-specific Protease USP2a Using CHOP2 as the Reporter. Ubiquitin carboxyl-terminal hydrolase 2 (Homo sapiens), O75604. USP2 core, Ub-CHOP2 coupled fluorogenic reporter, 485/531. Potency, µM (series often up to 38.3 µM), without a hit: at the highest dose activity change, negative = inhibition, usual class: inhibitors. hit rate 0.01% among 330,000;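 further: potency means the concentration at half of the fitted maximal effect; plate controls were DMSO wells for no effect and full inhibition by NEM control for full effect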
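Cell-free coupled assay: 10nM USP2 core preincubated 30min RT with compound in Tris-HCl pH 8.0/CaCl2/CHAPS buffer, then 25nM Ub-CHOP2 and 25nM reporter substrate; fluorescence (Ex 485/Em 531) read after 60min RT, normalized to NEM inhibition, concentration-response curves fitted.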
PLK1 PBD block = qHTS for Inhibitors of PLK1-PDB (polo-like kinase 1 - polo-box domain): Primary Screen; Serine/threonine-protein kinase PLK1 (Homo sapiens), P53350; Potency, µM, inactives show max response, negative = inhibition, actives largely listed as inhibitors; hit rate 2.8% among 360,000; Plk1 PBD binding of FITC phosphopeptide, fluorescence polarization; further: potency means the concentration at half of the fitted maximal effect; series mostly up to about 57 µM; nearly all actives have a fitted effect of over 65% in size
WRN inhibitor = qHTS for Inhibitors of WRN Helicase. Bifunctional 3'-5' exonuclease/ATP-dependent helicase WRN (Homo sapiens), Q14191. WRN helicase unwinding, fluorescent forked duplex, kinetic. Potency, µM (highest dose often 114 µM), for inactives: at the top dose activity change, negative = inhibition, usual class: inhibitors. hit rate 0.46% among 360,000. AID 651768, 2012; further: potency means the concentration at half of the fitted maximal effect; nearly all actives have a fitted effect of over 55% in size
Target sequence (Q14191 whole entry, looked up): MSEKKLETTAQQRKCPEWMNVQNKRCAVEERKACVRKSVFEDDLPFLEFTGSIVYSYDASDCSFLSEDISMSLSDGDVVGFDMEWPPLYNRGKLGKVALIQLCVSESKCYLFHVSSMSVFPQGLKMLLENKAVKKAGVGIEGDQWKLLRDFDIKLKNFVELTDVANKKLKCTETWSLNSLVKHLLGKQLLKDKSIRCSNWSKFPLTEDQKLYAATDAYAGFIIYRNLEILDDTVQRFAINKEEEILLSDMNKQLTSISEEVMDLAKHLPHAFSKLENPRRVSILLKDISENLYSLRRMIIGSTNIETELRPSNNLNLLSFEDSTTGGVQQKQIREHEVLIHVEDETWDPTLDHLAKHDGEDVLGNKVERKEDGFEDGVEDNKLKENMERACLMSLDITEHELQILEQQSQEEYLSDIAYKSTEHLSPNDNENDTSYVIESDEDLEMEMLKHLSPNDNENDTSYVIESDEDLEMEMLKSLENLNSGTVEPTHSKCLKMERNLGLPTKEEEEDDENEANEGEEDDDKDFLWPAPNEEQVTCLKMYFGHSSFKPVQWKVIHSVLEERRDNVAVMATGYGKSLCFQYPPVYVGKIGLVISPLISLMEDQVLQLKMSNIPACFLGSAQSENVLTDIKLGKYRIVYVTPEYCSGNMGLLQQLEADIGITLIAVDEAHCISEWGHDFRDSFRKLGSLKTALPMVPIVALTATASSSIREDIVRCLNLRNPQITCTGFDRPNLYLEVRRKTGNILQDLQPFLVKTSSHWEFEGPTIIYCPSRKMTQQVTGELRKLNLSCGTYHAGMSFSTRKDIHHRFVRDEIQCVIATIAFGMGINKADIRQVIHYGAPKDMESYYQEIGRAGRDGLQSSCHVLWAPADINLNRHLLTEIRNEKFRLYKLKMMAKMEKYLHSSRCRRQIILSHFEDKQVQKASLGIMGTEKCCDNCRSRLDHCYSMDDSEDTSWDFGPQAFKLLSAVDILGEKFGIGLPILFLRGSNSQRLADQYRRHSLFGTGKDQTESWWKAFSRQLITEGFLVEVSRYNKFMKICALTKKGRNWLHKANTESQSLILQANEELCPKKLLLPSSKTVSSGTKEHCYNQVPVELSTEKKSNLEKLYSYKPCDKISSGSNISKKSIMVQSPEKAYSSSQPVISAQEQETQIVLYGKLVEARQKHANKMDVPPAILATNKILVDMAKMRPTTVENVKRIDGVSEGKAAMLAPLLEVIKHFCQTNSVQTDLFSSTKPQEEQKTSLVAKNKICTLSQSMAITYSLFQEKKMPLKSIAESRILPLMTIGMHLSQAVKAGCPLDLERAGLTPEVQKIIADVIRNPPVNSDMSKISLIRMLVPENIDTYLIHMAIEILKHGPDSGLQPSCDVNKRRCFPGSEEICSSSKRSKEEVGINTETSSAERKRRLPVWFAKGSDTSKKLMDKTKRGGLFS
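Primary qHTS, 1536-well format. 20 nM WRN + compound, 15 min RT; start with 100 nM forked fluorophore/quencher duplex, 2 mM ATP (final); kinetic read ex 525/em 598 nm.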
ADP-Glo counter = qHTS for Inhibitors of PI5P4K: ADP-Glo counter assay; shares compounds with PI5P4K alpha inh; ADP-Glo detection counter-screen, luciferase luminescence, no enzyme; Potency, µM (highest dose often 76.9 µM), for the others: at the highest dose activity change, negative = inhibition, usual class: inhibitors; 1,100 tested, under 10 active
Active calls of the source: *; ? = inconclusive; nt = no result shown; [ ] = remark or other dose. Shown are actives, neighbours in structure and some others; about 3.3% of the full set was active somewhere. Unless noted, the call rests on the fitted dose curve; in most records, active means well fitted curve in the direction sought with a large enough effect; inconclusive means small, poorly fitted or top-dose-only effect, or another doubt; inactive means no such curve, though single readings can be large; an effect the other way counts as inactive or inconclusive. Unless noted, on the % scale 0 is the no-effect control and ±100 the full control effect.

SMILES	USP1 inh	PI5P4K alpha inh	USP2a inh	PLK1 PBD block	WRN inhibitor	ADP-Glo counter
O=C(Nc1nnc(SCc2ccc(Cl)cc2)s1)c1ccco1	-27%	-57*	-1%	3µM*	-4%	4%
CCC(C(=O)N1CCN(c2ccccc2)CC1)n1nc(C)c2sc3ccccc3c2c1=O (stereo unspecified)	-13%	nt	nt	nt	nt	nt
Cc1cccc(N=c2oc3cc(O)ccc3cc2C(N)=O)c1	-13%	-55*	5%	-5%	-10%	5%
CCOc1ccc(CC(=O)Nc2sc(Cc3ccccc3)c(C)c2C(N)=O)cc1OCC	-27%	-53*	-3%	?	-5%	-2%
COc1cccc(CNS(=O)(=O)c2ccccc2Br)c1OC	-24%	-60*	nt	19µM*	3%	1%
Cc1ccc2c(c1)C1C=CCC1C(C(=O)O)N2 (stereo unspecified)	nt	nt	2%	nt	nt	nt
Cc1ccc2c(c1)c1ncnc(N3CCOCC3)c1n2C	-11%	4	3%	-1%	-6%	nt
COc1ccc(C(=S)N2CCNCC2)cc1	-2%	2	3%	-2%	8%	nt
COc1cccc(/C=C/c2nc(C#N)c(NCCc3ccc(OC)c(OC)c3)o2)c1	-21%	nt	nt	nt	nt	nt
CC(=O)NCc1nc2cccnc2n1Cc1ccccc1	-15%	nt	nt	nt	nt	nt
O=C(NC1CC1)c1ccc(NC(=O)C2CCC2)cc1	-4%	-51*	nt	19µM*	-1%	-4%
CCOc1ccccc1CNC(=O)C(CC)n1nc(C)c2c(C)n(-c3ccccc3)nc2c1=O (stereo unspecified)	-17%	nt	nt	nt	nt	nt
CCCCc1nn2c(=O)cc(COC(=O)c3ccccc3NC(=O)c3cccs3)nc2s1	7%	nt	nt	nt	nt	nt
COc1ccccc1NS(=O)(=O)c1ccc(C(=O)OCC(=O)NCc2ccco2)cc1	6%	-60*	-1%	-9%	-25%	-4%
CCOc1ccc(NC(=O)C2CC(=O)NC(=Nc3ccc(Cl)c(Cl)c3)S2)cc1 (stereo unspecified)	-13%	nt	nt	nt	nt	nt
COC(=O)CCC(=O)OC1(C)C(=O)C2=CN(c3ccc(OC)cc3)C(c3ccc(OC)cc3)=CC2=C(Br)C1=O (stereo unspecified)	?	?	nt	?	-5%	nt
C#CCN1C(=O)S/C(=C\c2ccc(-c3ccc(C(=O)O)cc3C)o2)C1=O	-24%	-57*	1%	?	?	2%
O=C(Nc1cc(S(=O)(=O)N2CCOCC2)ccc1N1CCCC1)c1ccc(Cl)cc1	-8%	-51*	2%	7.5µM*	-30%	0%
Cc1ccc(C(O)c2nc3ccccc3n2C(C)C)cc1 (stereo unspecified)	-6%	4	9%	-14%	-10%	nt
Cc1ccc(NC(=O)C(C)OC(=O)c2cc(=O)[nH]c3ccccc23)cc1S(=O)(=O)N1CCOCC1 (stereo unspecified)	-22%	-61*	nt	-4%	?	2%
Cc1sc(NC(=O)C2CCCO2)c(C#N)c1C (stereo unspecified)	-8%	nt	3%	?	-5%[57.1 µM]	nt
Cc1ccc(C)c(-c2ccc(=O)n(C(C)C(=O)Nc3ccccc3C(F)(F)F)n2)c1 (stereo unspecified)	-7%	nt	nt	nt	nt	nt
NS(=O)(=O)c1ccc(CCNC(=O)/C=C/c2ccc([N+](=O)[O-])cc2)cc1	-26%	-17	5%	-10%	6%	nt
Cc1ccc(Cl)cc1N1CCN(C(=O)CCCCCn2c(=O)[nH]c3ccccc3c2=O)CC1	-11%	nt	nt	nt	nt	nt
COc1ccc(/C=C2/NC(=O)N(Cc3ccccc3F)C2=O)cc1OC	-21%	8	0%	5%	-4%	nt

Assay outcomes deposited in PubChem by National Center for Advancing Translational Sciences (NCATS).
